Assay results taken from PubChem BioAssay (EPA / NIEHS).
Results filed as inconclusive are left out. Activity calls are given as the source filed them. How the source made its calls, unless noted: active means hit-call score of the fitted dose curve at least 0.9, where 1 is the maximum; inactive means score below 0.9. Starred links: 1 amine or outer side, 2 acyl side, 3 side chain; linkers in the order of their positions; H or OH if unused. Positions of bridges follow the written chain, without caps; N, C: chain ends. Non-standard residues stand in square brackets, D forms with d. Residues, ends and D or L forms follow the SMILES beside them. Adda = CO[C@@H](Cc1ccccc1)[C@@H](C)/C=C(C)/C=C/[C@H](N[*:1])[C@H](C)C(=O)[*:2]; dAsp(3S-Me) = C[C@H](C(=O)[*:3])[C@@H](N[*:1])C(=O)[*:2]; d(γGlu) = O=C(O)[C@@H](CCC(=O)[*:2])N[*:1]; NMeDha = C=C(NC)C(=O)O

Experiments:
[1] = CCTE_Harrill_HTTr_Apoptosis_MCF7: CCTE's 6-hour Apoptosis Assessment for the High-Throughput Transcriptomics (HTTr) Platform, in MCF-7 cells cultured in DMEM + 10% fetal bovine serum, Harrill Lab (AID 2284011)
Procedure, shortened: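 MCF-7 cells in DMEM + 10% FBS exposed 6 h to chemicals over an eight-point dilution series. Caspase-3/7 activation imaged by high-content CellEvent Green staining; fitted bidirectionally versus DMSO.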

[2] = CCTE_Harrill_HTTr_CellCount_MCF7: CCTE's Cell Proliferation Assessment for the High-Throughput Transcriptomics (HTTr) Platform, Harrill Lab (AID 2284012; active means hit-call score of the fitted dose curve at least 0.9, where 1 is the maximum;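 further: cells exposed to compound for six hours; intended direction is loss of nuclei count meaning fewer cells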)
Procedure, shortened: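 MCF-7 cells were exposed for 6 h to an eight-point dilution series; Hoechst-labeled nuclei were counted by high content imaging. Curves were fitted bidirectionally against DMSO as negative control and baseline, with signal loss indicating reduced cell count.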

[3] = CCTE_Harrill_HTTr_Viability_MCF7: CCTE's 6-hour Cell Viability Assessment for the High-Throughput Transcriptomics (HTTr) Platform, in MCF-7 cells cultured in DMEM + 10% fetal bovine serum, Harrill Lab (AID 2284010)
Procedure, shortened: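 Membrane integrity was scored by high-content imaging of propidium iodide dye exclusion after a 6 h exposure across an eight-point dilution series. Data were fitted bidirectionally relative to DMSO as negative control and baseline.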

| Compound | outcome [1] | outcome [2] | outcome [3] |
| --- | --- | --- | --- |
| C=C1C(=O)N[C@H](C)C(=O)N[C@H](CC(C)C)C(=O)N[C@@H](C(=O)O)[C@H](C)C(=O)N[C@@H](CCCN=C(N)N)C(=O)N[C@@H](/C=C/C(C)=C/[C@H](C)[C@H](Cc2ccccc2)OC)[C@H](C)C(=O)N[C@@H](C(=O)O)CCC(=O)N1C (R[Adda][d(γGlu)][NMeDha][dA][dL][dAsp(3S-Me)]-OH; lactam N-7) | inactive | inactive |  |
| FC(F)(F)c1ccc(OCCCOc2c(Cl)cc(OCC=C(Cl)Cl)cc2Cl)nc1 | inactive | inactive | inactive |
